From PubChem BioAssay AID1224817 (Yan Lab, Georgia Cancer Center, Augusta University, 2016)
The whole screen tested about 2,000 compounds, of which about 25 (1%) were called active. What follows is part of a selection rich in actives, with near analogues and random picks from the rest. Values without a mark were called inactive.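 How the source made its calls: active means log2 luciferase ratio at or below -0.5849, meaning signal at two thirds of solvent-only control or lower; inactive means the rest.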

Assay: inhibitors of EIF4E gene expression, primary screen, cell-based, HT1080, luciferase reporter (AID 1224817);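 further: luciferase reports endogenous eIF4E expression since it is co-expressed from the native EIF4E locus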
Settings: HT1080 EIF4E-luc2 knock-in reporter, 16 h, at 2.5 µM, hits give low values

Compound | log2 luciferase activity ratio
Ic1ccc2c(c1)N(c1ccccc1)c1cc(N=c3ccc4nc5ccc(I)cc5n(-c5ccccc5)c-4c3)ccc1N2 | 0.338
N#CC[N+]1(Cc2ccccn2)CCCC1 | -0.0477
O=C(O)C1CC[N-]CC1.O=C(O)C1CC[N-]CC1.[NH2-].[NH2-].[Pt+4] | 0.578
N=c1ncn(C/C=C/c2ccccc2)c2nc[nH]c12 | 0.287
OC1(c2ccccc2)c2ccccc2NC2=NCCN21 (centres undefined) | 0.416
O=C(CSc1nc2ccccc2s1)c1sc2sc3ccccc3[n+]2c1[O-] | 0.244
Clc1ccc2c(NCCNC3CCCCC3)ccnc2c1 | -0.0725
NC(=O)/C(=C\c1ccncc1)c1cccc2ccccc12 | -0.0804
O=[N+]([O-])c1nccn1CC(O)CN1CCCCC1 (centres undefined) | 0.364
CN(C)CCCn1c2c3ccccc3ccc2c2oc(=O)c3ccccc3c21 | -0.461
CNC(c1ccncc1)C(NC)c1ccncc1 (centres undefined) | 0.0459
Cn1cc(NC(=O)c2cc(NC(=O)c3cc(NC=O)cn3C)cn2C)cc1C(=O)NCCC(=N)N | -0.0884
Cc1ncc(CSC(=N)N)n1Cc1ccccc1 | 0.207
Cc1ccn2c(CCc3nnc4cc(C)ccn34)nnc2c1 | -0.0744
NNC(=O)CS(=O)(=O)Nc1ncccn1 | -0.266
OCC1OC(n2cnc3c(/C=C(/O)c4ccccc4)ncnc32)C(O)C1O (centres undefined) | 1.58
CC(C)=CCNc1ncnc2c1c(C#N)cn2C1OC(CO)C(O)C1O (centres undefined) | -0.135
Cc1nn(-c2ccc(S(=O)(=O)[O-])cc2)c([O-])c1N=[N+](C)c1ccc(-c2ccc(N=Nc3ccc4c(S(=O)(=O)[O-])cc(S(=O)(=O)[O-])c(N)c4c3[O-])c([O-])c2)cc1[O-].[Cu+2].[Cu+2].[Na+] | 0.162
CC1CCCC(CC(=O)O)(CC(=O)O)C1 (centres undefined) | 0.274
Cn1cnc([N+](=O)[O-])c1Sc1nc(N)nc2c1ncn2C1CC(O)C(CO)O1 (centres undefined) | -0.645 (active)

Compound | log2 luciferase activity ratio
NCCN1C(=O)c2ccccc2C1(O)c1ccc(Cl)cc1 (centres undefined) | 0.275
CN1CC(c2ccccc2)C(O)(C2(c3ccccc3)CN(C)CC(c3ccccc3)C2=O)C(c2ccccc2)C1 (centres undefined) | -0.0781
C=C1C(=O)O[C@H]2[C@H]1[C@H](OC(=O)/C(C)=C\C)CC(=C)[C@@H]1[C@H](O)[C@H]3O[C@@]3(C)[C@@]12O | 0.0107
NC(CC(=O)O)(Cc1ccccc1)C(=O)O (centres undefined) | -0.129
CC1CC(C)CN(S(=O)(=O)c2cc(Cl)c(Oc3ccc([N+](=O)[O-])cc3Cl)c(Cl)c2)C1 (centres undefined) | 0.55
COc1ccc2c(c1)O[C@H]1c3ccc(O)cc3OC[C@@H]21 | 0.161
CCOc1ccc2c(ccc(/C=C\c3cc(C)c4cccnc4c3O)[n+]2C)c1 | -0.823 (active)
COc1ccc(CCN(C)CCCC(C#N)(c2ccc(OC)c(OC)c2)C(C)C)cc1OC (centres undefined) | -0.662 (active)
OC(c1cc(C23CC4CC(CC(C4)C2)C3)nc2c(Cl)cc(Cl)cc12)C1CCCCN1 (centres undefined) | 0.104
CC(C)(C)c1ccc(CN2CCN(C(c3ccccc3)c3ccc(Cl)cc3)CC2)cc1 (centres undefined) | -0.0054
Oc1ccc(-c2nc(-c3cccnc3)c(-c3ccc(F)cc3)[nH]2)cc1 | -0.338
O=C(O)[C@H](c1ccccc1)[C@@H](C(=O)O)c1ccccc1 | -0.0929
NC(Cc1nn[nH]n1)C(=O)O (centres undefined) | -0.174
Sc1ccc2ccccc2c1CNCc1ccccc1 | 0.379
COc1cc2oc3cc(=O)cc4oc(-c5ccccc5)cc(c2c2c1CCC(c1ccccc1)O2)c43 (centres undefined) | 0.143
C[N+](C)(C)/N=C/c1ccc(O)c(O)c1 | -0.303
CC(C)(CC(=O)Nc1ccccc1)C(=O)O | -0.26
N=C(N)SCc1cccc2c(=O)cc(-c3ccccc3)oc12 | -0.583
Cn1c(=S)c2[nH]c(SCCCc3ccccc3)nc2n(C)c1=O | 0.0675
